Inconclusive results are not listed. Active and inactive are the calls of the source. Unless noted, the call rests on the fitted dose curve; in most records, active means well fitted curve in the direction sought with a large enough effect; inconclusive means small, poorly fitted or top-dose-only effect, or another doubt; inactive means no such curve, though single readings can be large; an effect the other way counts as inactive or inconclusive.
Legend:
[1] = target: Lysosomal acid glucosylceramidase (Homo sapiens) (UniProt P04062); assay: Glucocerebrosidase-p2 (AID 348; in the data active means potency below about 10 µM; further: potency means the concentration at half of the fitted maximal effect); settings: purified GBA, blue fluorogenic substrate, 40 min
Lysosomal acid glucosylceramidase (Homo sapiens), sequence (P04062 whole entry, looked up): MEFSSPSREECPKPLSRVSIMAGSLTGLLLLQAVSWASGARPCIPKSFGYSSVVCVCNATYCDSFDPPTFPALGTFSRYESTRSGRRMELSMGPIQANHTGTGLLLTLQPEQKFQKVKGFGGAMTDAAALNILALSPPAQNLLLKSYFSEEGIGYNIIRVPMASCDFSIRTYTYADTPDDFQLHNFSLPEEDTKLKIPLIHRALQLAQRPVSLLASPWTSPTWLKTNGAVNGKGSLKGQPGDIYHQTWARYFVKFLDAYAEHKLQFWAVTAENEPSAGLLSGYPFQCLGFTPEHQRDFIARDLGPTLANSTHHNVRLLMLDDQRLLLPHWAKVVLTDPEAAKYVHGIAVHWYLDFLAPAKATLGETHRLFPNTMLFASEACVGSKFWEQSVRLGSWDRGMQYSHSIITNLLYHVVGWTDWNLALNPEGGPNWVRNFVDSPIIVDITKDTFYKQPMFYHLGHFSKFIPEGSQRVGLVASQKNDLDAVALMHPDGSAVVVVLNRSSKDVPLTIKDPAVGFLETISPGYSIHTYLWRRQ
Method in brief: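 Compounds titrated from 0.6 nM upwards against 0.2 nM enzyme in pH 5.9 citric acid/KH2PO4, taurocholate, tween-20; blue fluorogenic substrate 80 uM, 40 min room temperature, stopped and read Ex 365/Em 440 for AC50.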

[2] = AP1 Signaling Pathway (AID 357; active means well fitted curve in either direction with a large enough effect, not every such curve was filed as active;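 further: ME-180 reporter cells stimulated with EGF at its EC50 level; on the % scale 0 is the no-effect control and ±100 the full control effect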); settings: ME-180 AP-1-bla reporter, EGF-induced, beta-lactamase ratio, 5 h; at 7.69 µM (top of the series) unless noted
Method in brief: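 A ratiometric CCF4 readout (405 nm excitation; 460 and 530 nm emission) quantified AP-1-driven beta-lactamase in ME-180 cells after 5 h with compound and EC50 EGF; AC50 values were derived for activators and inhibitors.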

[3] = target: Cytochrome P450 1A2 (Homo sapiens) (UniProt P05177); assay: p450-cyp1a2 (AID 410; calls by dose curve; further: potency means the concentration at half of the fitted maximal effect;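 on activity change, negative = inhibition: -100% = full effect of reference inhibitor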); settings: recombinant CYP1A2, luciferin-ME demethylation, luminescence; series mostly up to 57 µM
Cytochrome P450 1A2 (Homo sapiens), sequence (P05177 whole entry, looked up): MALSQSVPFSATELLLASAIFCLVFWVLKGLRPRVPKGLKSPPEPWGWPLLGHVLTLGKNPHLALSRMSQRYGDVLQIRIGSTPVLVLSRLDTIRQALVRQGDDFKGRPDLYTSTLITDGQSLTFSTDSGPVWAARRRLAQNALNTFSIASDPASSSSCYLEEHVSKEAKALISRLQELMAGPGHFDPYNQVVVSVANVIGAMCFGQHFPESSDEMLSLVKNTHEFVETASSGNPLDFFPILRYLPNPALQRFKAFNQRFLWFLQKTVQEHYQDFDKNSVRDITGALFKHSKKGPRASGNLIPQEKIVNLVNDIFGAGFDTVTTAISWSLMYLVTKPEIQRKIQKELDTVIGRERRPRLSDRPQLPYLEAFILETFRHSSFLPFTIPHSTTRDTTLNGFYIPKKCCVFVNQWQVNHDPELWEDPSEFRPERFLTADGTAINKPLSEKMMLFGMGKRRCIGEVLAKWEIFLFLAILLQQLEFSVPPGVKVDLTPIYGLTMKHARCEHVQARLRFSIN
Method in brief: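 Luminescent readout of luciferin formed from Luciferin-ME by human CYP1A2; data normalized against complete inhibition by 57 uM furafylline. Enzyme 20nM, substrate 100uM at Km, 100mM KPO4 buffer, 60 min reaction at room temperature.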

[4] = NFAT Signaling Pathway (AID 444; active means well fitted curve in either direction with a large enough effect, not every such curve was filed as active;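 further: carbachol stimulus at about its EC50 of 1 µM final; on the % scale 0 is the no-effect control and ±100 the full control effect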); settings: Jurkat NFAT-bla M1, carbachol, beta-lactamase ratio, 5 h; at 7.69 µM (top of the series) unless noted
Method in brief: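 Read-out: CCF4 FRET ratio (460 nm/530 nm) after 1 h RT dye loading, used for %activity and AC50 from titration series. Cells: Jurkat NFAT-β-lactamase/M1 line, treated with compound plus 1 uM carbachol for 5 h, 37 °C.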

[5] = Stat Signaling Pathway (AID 446; active means well fitted curve in either direction with a large enough effect, not every such curve was filed as active;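 further: ME-180 cervical cancer cells given 40 pM IL-6 alongside compound; SIE-controlled beta-lactamase reporter measured as 460/530 nm FRET emission ratio; on the % scale 0 is the no-effect control and ±100 the full control effect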); settings: ME-180 SIE beta-lactamase reporter, IL-6 stimulated, 5 h; at 7.69 µM (top of the series) unless noted
Method in brief: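 Screening format detects activators and inhibitors alike: ME-180 SIE-bla cells stimulated at 40 pM IL-6 for 5 hrs with compound, then dual-emission beta-lactamase read at 405 nm excitation.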

[6] = target: Glucocorticoid receptor (Homo sapiens) (UniProt P04150); assay: GR-GFP Redistribution (AID 450;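 active means compounds whose dose series gives a full or clear partial fitted curve of increased nuclear translocation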; further: potency means the concentration at half of the fitted maximal effect); settings: U2OS GR-GFP nuclear translocation, laser cytometry, 2 h
Glucocorticoid receptor (Homo sapiens), sequence (P04150 whole entry, looked up, the tested form may be a part): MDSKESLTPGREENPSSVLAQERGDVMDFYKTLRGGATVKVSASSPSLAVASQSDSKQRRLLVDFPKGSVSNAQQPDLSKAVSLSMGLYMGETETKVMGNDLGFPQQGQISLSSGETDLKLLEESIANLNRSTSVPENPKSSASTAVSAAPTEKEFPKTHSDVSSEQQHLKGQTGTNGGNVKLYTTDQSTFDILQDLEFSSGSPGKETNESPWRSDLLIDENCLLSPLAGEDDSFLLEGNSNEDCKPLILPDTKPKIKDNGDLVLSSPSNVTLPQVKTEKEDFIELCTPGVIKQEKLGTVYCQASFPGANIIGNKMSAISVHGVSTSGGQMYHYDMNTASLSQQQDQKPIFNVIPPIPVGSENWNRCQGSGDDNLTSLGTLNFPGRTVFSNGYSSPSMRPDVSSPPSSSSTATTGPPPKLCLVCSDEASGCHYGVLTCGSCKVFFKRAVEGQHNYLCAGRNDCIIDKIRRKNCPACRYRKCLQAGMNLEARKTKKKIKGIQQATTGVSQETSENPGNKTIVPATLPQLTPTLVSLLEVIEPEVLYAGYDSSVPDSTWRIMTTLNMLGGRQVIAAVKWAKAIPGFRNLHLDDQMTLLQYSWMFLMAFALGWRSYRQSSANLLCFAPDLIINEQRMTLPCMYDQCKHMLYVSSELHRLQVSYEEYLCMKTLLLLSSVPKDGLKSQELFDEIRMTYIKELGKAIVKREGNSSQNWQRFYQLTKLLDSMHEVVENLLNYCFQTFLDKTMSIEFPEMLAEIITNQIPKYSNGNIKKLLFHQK

[7] = target: Glucocorticoid receptor (Homo sapiens) (UniProt P04150); assay: GR-EFC Redistribution (AID 451; calls by dose curve; further: potency means the concentration at half of the fitted maximal effect); settings: CHO-K1 GR-EFC translocation, beta-gal luminescence, 2 h
Method in brief: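 Translocation of GR-ED fusion to nuclear EA restores b-gal, read by luminescence after 1 h room-temperature detection. Engineered CHO-K1 biosensor cells, 1,000/well, exposed 2 h at 37 C to titrations up to 46 uM final.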

[8] = target: Mitogen-activated protein kinase 10 (Mus musculus) (UniProt Q61831); assay: JNK3 AlphaScreen Assay (AID 530; active means well fitted curve in either direction with a large enough effect, not every such curve was filed as active;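 further: kinase came from lysate of stimulated human HepG2 cells; signal reports phosphorylation of biotinylated GST-cJun 1-79 at Ser73 with 10 µM ATP; on the % scale 0 is the no-effect control and ±100 the full control effect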); settings: JNK3 lysate, c-Jun phosphorylation; series mostly up to 57.1 µM
Method in brief: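 Compound titrations were preincubated 15 minutes at room temperature with substrate, antibody and pre-activated JNK3-containing HepG2 lysate. Reactions were started with 10 uM ATP and stopped with EDTA-containing bead buffer for AlphaScreen detection.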

[9] = target: 3',5'-cyclic-AMP phosphodiesterase 4B (Homo sapiens) (UniProt Q07343); assay: qHTS Assay for Inhibitors of PDE-IV (AID 607; active means well fitted activation curve with a large enough effect in the main read-out, with a control signal flat, not every such curve was filed as active; further: % of control where 0% means no effect); settings: HEK293 ACTOne CNG channel cells, membrane potential fluorescence; series mostly up to 22.9 µM
3',5'-cyclic-AMP phosphodiesterase 4B (Homo sapiens), sequence (Q07343 whole entry, looked up): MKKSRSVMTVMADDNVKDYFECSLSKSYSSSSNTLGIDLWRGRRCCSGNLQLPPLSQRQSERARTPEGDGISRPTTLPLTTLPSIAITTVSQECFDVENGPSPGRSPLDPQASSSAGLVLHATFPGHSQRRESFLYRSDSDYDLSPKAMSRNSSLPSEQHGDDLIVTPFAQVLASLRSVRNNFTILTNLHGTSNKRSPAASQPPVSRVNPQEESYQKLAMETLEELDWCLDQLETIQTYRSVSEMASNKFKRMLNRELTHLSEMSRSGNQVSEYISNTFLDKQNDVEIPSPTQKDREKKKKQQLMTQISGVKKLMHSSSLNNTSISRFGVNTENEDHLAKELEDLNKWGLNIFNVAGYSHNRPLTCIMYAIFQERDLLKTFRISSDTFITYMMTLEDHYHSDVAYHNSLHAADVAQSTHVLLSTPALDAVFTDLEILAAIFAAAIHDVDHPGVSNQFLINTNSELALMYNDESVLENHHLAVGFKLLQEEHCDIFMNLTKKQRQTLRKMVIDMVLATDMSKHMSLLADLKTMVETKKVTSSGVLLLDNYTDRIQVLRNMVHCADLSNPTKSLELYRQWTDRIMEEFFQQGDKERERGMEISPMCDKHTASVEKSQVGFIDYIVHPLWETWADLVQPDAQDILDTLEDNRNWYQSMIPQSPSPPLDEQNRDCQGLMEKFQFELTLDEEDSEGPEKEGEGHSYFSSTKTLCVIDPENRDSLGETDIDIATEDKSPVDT
Method in brief: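 The readout is membrane depolarisation from a cAMP-sensing CNG channel, detected with a potential dye at ex 535/em 590. Cells were HEK293-derived (endogenous PDE-IV) at 1000 cells/well, titrated up to 22.9 uM final.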

[10] = target: Cytochrome P450 3A4 (Homo sapiens) (UniProt P08684); assay: qHTS Assay for Activators of Cytochrome P450 3A4 (AID 885); settings: recombinant CYP3A4, Luciferin-PPXE luminescence, 60 min; series mostly up to 57.1 µM; further: nearly all actives have a fitted effect of over 65% in size
Cytochrome P450 3A4 (Homo sapiens), sequence (P08684 whole entry, looked up): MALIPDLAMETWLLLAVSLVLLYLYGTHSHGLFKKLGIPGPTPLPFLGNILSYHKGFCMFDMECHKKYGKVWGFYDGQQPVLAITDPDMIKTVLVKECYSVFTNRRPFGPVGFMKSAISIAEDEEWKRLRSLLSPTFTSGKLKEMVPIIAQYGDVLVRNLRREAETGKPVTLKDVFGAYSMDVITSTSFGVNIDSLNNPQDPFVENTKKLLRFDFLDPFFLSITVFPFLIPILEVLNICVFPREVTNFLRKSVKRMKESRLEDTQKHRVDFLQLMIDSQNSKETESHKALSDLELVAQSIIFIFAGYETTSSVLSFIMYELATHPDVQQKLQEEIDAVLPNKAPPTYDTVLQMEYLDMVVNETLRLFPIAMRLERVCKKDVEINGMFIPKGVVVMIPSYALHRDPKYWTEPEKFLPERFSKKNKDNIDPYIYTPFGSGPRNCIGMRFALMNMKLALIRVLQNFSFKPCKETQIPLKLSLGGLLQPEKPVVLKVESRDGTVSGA
Method in brief: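 Steps: enzyme/substrate mix dispensed; compound added, 10 min RT; NADPH regeneration solution added, 60 min RT; luciferin detection buffer stops reaction; 20 min later luminescence measured.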

[11] = qHTS Assay for Lipid Storage Modulators (AID 1519; calls by dose curve); settings: Drosophila S3 cells, BODIPY lipid droplet/cell ratio, laser cytometry, cells loaded with oleic acid; for activity change, negative = inhibition: at 57.5 µM (top of the series)
Method in brief: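 Cells seeded at 5,000 per well were treated with compounds over a concentration series and loaded with oleic acid (400 uM, as added). Lipid droplet fluorescence (488 nm excitation, 500-530 nm channel) was read by laser-scanning cytometry and normalized to 20 uM Triacsin C.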

[12] = target: Dual specificity protein kinase CLK4 (Homo sapiens) (UniProt Q9HAZ1); assay: qHTS Assay for Inhibitors of CDC-like Kinase 4 (ADP-FP Assay) (AID 1795); settings: Transcreener ADP fluorescence polarization; series mostly up to 50 µM; further: nearly all actives have a fitted effect of over 60% in size; further: potency means the concentration at half of the fitted maximal effect
Dual specificity protein kinase CLK4 (Homo sapiens), sequence (Q9HAZ1 whole entry, looked up): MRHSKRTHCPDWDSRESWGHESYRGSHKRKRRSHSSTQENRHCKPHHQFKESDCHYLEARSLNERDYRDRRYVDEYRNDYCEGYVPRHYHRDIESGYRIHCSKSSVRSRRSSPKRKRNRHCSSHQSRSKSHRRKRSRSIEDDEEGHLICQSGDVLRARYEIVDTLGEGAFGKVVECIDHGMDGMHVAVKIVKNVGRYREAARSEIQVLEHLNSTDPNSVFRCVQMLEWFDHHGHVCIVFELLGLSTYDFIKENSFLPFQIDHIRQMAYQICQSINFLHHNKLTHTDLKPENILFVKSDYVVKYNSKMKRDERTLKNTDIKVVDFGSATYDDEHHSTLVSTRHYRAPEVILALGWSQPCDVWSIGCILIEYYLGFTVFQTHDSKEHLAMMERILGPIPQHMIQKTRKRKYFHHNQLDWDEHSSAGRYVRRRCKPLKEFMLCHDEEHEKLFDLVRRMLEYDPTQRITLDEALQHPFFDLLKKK
Method in brief: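 Kinase activity was followed as ADP output, converted from fluorescence polarization with a calibration curve. Reactions ran one hour at low ATP (1 uM) with RS peptide substrate.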

[13] = target: Ubiquitin carboxyl-terminal hydrolase 1 (Homo sapiens) (UniProt O94782); assay: Inhibitors of USP1/UAF1: Pilot qHTS (AID 504865); settings: purified USP1/UAF1, Ub-rhodamine cleavage fluorescence; series mostly up to 54.9 µM;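 further: rhodamine fluorescence freed from ubiquitin-rhodamine substrate followed over time; top concentration of the series differs between compounds; on the % scale 0 is the no-effect control and ±100 the full control effect; nearly all actives have a fitted effect of over 35% in size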
Ubiquitin carboxyl-terminal hydrolase 1 (Homo sapiens), sequence (O94782 whole entry, looked up): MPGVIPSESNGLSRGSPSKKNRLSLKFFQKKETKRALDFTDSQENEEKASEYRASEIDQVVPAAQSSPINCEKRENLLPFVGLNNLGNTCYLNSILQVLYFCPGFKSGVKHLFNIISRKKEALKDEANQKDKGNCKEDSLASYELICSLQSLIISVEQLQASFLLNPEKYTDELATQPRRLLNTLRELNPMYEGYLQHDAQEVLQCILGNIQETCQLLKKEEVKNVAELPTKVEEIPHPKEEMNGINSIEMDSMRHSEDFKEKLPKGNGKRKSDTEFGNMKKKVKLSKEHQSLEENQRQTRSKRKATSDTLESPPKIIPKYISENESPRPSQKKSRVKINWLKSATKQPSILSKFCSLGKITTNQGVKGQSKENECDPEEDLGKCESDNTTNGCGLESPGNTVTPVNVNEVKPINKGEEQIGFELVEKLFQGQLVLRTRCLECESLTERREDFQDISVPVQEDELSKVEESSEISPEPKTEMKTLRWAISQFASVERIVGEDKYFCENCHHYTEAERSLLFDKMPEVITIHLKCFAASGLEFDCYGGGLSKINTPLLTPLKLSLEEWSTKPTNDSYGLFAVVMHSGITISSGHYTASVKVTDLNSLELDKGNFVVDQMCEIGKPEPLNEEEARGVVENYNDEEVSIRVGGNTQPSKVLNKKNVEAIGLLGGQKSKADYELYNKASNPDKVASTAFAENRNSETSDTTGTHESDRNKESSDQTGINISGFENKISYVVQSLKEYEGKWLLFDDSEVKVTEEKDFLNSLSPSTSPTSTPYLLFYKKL
Method in brief: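 Enzyme-free wells gave the negative control, while test wells held 1nM USP1/UAF1 preincubated with compound for 15 min at room temperature. Ub-Rho at 150nM final started the reaction, and fluorescence at 480/540 nm was recorded kinetically.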

[14] = Primary qHTS for small molecule stabilizers of the endoplasmic reticulum resident proteome: Secreted ER Calcium Modulated Protein (SERCaMP) assay (AID 1508630); settings: SH-SY5Y GLuc-SERCaMP (Gaussia luciferase released on ER calcium loss) secretion, thapsigargin, luminescence; series mostly up to 38.4 µM; further: on the % scale 0 is the no-effect control and ±100 the full control effect
Method in brief: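 GLuc-SERCaMP-expressing SH-SY5Y cells, pretreated 16 h with compound, are challenged with thapsigargin to empty ER calcium stores; after 4 h, coelenterazine is added directly to the medium and luminescence is imaged.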

[15] = target: Cytochrome P450 2C9 (Homo sapiens) (UniProt P11712); assay: qHTS Assay for Inhibitors and Substrates of Cytochrome P450 2C9 (AID 883); settings: recombinant CYP2C9, luciferin-H luminescence, 60 min; series mostly up to 57.1 µM; further: on the % scale 0 is the no-effect control and ±100 the full control effect; nearly all actives have a fitted effect of over 60% in size
Cytochrome P450 2C9 (Homo sapiens), sequence (P11712 whole entry, looked up): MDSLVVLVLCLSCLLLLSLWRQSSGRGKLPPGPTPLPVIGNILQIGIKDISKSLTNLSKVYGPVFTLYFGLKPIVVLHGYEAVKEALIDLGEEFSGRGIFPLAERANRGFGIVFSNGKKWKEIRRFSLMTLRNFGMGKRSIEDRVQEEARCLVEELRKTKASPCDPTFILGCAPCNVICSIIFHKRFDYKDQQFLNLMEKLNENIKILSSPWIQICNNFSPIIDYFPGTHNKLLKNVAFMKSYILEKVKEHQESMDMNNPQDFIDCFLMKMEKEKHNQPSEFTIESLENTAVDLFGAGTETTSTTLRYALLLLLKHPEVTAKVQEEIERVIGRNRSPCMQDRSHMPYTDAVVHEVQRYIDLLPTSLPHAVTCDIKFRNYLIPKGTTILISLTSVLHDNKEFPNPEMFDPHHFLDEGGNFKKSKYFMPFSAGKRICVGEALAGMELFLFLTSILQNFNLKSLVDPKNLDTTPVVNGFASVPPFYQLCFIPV
Method in brief: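 Turnover of Luciferin-H (100uM, KM) by 10nM human CYP2C9 was measured over 60 min at 37C with NADPH regeneration; inhibitors and some substrates reduce luminescence. Data normalized to sulphaphenazole 57uM.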

[16] = measured here: cell count channel max response
[17] = measured here: lipid channel max response

CN1CCN(c2ncnc3ccc(-c4ccc(C(=O)N(C)C)cc4)cc23)CC1
25.5%: max response [11, 17]
23.5%: max response [11, 16]
inactive: Potency [1] > 11.4 µM | activity change, negative = inhibition [2] -10.8% | Potency [3] | activity change, negative = inhibition [4] 1.97% | activity, negative = inhibition [5] -6.95% | Potency [6] > 46 µM | Potency [7] > 46 µM | outcome [8] | Potency [9] | Potency [10] | activity change, negative = inhibition [11] 2.73% | Potency [12] | Potency [13] | Potency [14]

COc1cccc(Nc2ncc3nc(-c4cn(C)c5ccccc45)c(=O)n(CCC#N)c3n2)c1
active: Potency [3] 20 µM
27%: max response [11, 16]
27.4%: max response [11, 17]
inactive: Potency [1] > 11.4 µM | activity change, negative = inhibition [2] -25.6% | activity change, negative = inhibition [4] -5.99% | activity, negative = inhibition [5] -9.25% | Potency [6] > 9.22 µM | Potency [7] > 46 µM | outcome [8] | Potency [9] | Potency [10] | activity change, negative = inhibition [11] 2.44% | Potency [12] | Potency [13] | Potency [14]

COCCNc1ccnc(-c2ccccc2C(F)(F)F)n1
inactive: Potency [1] > 11.4 µM | activity, negative = inhibition [5] 8.97% | Potency [6] > 46 µM | Potency [7] > 46 µM | outcome [8] | Potency [9] | activity change, negative = inhibition [15] 34.3% [at 2.29 µM] | activity change, negative = inhibition [11] 3.61% | Potency [12] | Potency [13] | Potency [14]
29.2%: max response [11, 17]
active: Potency [3] 20 µM
25.6%: max response [11, 16]

N#Cc1ccccc1-c1nc(NCCN2CCOCC2)c2ccccc2n1
18.6%: max response [11, 17]
inactive: Potency [1] > 11.4 µM | activity change, negative = inhibition [2] 1.04% | activity, negative = inhibition [5] 2.02% | Potency [6] > 46 µM | Potency [7] > 46 µM | outcome [8] | Potency [9] | activity change, negative = inhibition [11] 4.61% | Potency [12] | Potency [13] | Potency [14]
14.8%: max response [11, 16]

Cc1noc(C)c1-c1cc(NCc2cccs2)ncn1
active: Potency [12] 14.1 µM
inactive: Potency [1] > 11.4 µM | activity change, negative = inhibition [2] 17% | activity change, negative = inhibition [4] -7.58% | activity, negative = inhibition [5] 7.7% | Potency [6] > 46 µM | Potency [7] > 46 µM | outcome [8] | Potency [9] | Potency [10] | activity change, negative = inhibition [11] 5.54% | Potency [13] | Potency [14]
27.7%: max response [11, 17]
20.5%: max response [11, 16]

N#Cc1cccc(-c2cc(NCc3ccccc3)ncn2)c1
active: Potency [3] 1 µM
inactive: Potency [1] > 11.4 µM | activity change, negative = inhibition [2] -7.27% | activity change, negative = inhibition [4] 17.5% | activity, negative = inhibition [5] 4.28% | Potency [6] > 46 µM | Potency [7] > 46 µM | outcome [8] | activity change, negative = inhibition [11] 6.18% | Potency [13] | Potency [14]
32.1%: max response [11, 17]
26.4%: max response [11, 16]
